KCNQ2 enhance – KCNQ2 (rat) channel potentiation; O88943; 310,000 compounds, 0.54% hits; CHO-K1 KCNQ2, FluxOR thallium flux fluorescence; stronger effect = higher value; AID 2239; B-score at 10 µM;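 active = fluorescence ratio B-score at least 3 SD of library B-scores, with initial fluorescence B-score within 3 of them, cut at about 5.3 in these data; same plate scores as AID 2156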;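 also: B-score of peak minus minimum over baseline fluorescence ratio after K+ and Tl+ stimulus; positive B-score means potentiation of KCNQ2 with more thallium influx and brighter signal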
KCNQ2 inh – inhibitors of rat KCNQ2 potassium channel. O88943. CHO-K1 KCNQ2, FluxOR thallium flux, 20 min; stronger effect = lower value. B-score at 10 µM. 310,000 compounds, 1.1% hits;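 active = fluorescence ratio B-score at most minus 3 library SDs, with starting brightness B-score within 2 library SDs, cut at about -5.5 in these data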
Kir21 conf inh – confirmation of mouse Kir2.1 potassium channel inhibitors | 2,300 compounds, 41% hits | Tl flux remaining, % of negative control (stronger effect = lower value), % at 10 µM | Kir2.1-expressing cells, FluxOR thallium flux fluorescence; stronger effect = lower value | shares compounds with KCNQ2 enhance;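 active = Primary-screen hit whose thallium flux fell at least 3 control SD below untreated wells in both duplicates, with normal baseline fluorescence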
Target sequence (P35561 whole entry, looked up): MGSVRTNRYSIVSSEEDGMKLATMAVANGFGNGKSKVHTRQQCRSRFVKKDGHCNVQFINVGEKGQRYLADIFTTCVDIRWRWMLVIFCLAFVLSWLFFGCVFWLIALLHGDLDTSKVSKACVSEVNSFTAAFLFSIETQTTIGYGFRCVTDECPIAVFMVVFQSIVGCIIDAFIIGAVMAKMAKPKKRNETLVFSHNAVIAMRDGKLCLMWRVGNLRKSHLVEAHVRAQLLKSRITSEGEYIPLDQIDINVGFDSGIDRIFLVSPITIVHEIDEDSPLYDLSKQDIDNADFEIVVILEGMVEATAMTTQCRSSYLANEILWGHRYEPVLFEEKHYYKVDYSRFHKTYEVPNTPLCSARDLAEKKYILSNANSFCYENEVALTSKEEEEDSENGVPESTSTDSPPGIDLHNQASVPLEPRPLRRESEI
HEK293 Tl flux – counter-screen for Kir2.1 inhibitors: effect in parental HEK293 cells; FluxOR signal as % of negative control (100 = no effect), % at 10 µM; shares compounds with KCNQ2 enhance; FluxOR thallium flux fluorescence; 0% = unstimulated blank wells; AID 2105; 2,300 compounds, 19% hits;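 active = dye signal at least 3 control SD above or below untreated wells in both duplicates, raw fluorescence within 3, either direction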;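 also: percent is based on the flux ratio of peak minus minimum fluorescence over baseline F0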
CHO-K1 Tl ctr – alters thallium flux in parental CHO-K1 cells, KCNQ2 counter-screen; shares compounds with KCNQ2 enhance; FluxOR thallium flux fluorescence; zero = vehicle mean+3SD, 100% = vehicle-minus-blank window; activity increase over 3SD of controls, % at 10 µM; 1,200 compounds, 43% hits; AID 2282;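 active = signal rise of at least 3 SD above the untreated control mean, in both duplicate wells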;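 also: counter screen of KCNQ2 potentiator hits so any rise reflects channel-independent effects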
KCNQ1 sel pot – selectivity of KCNQ2 potentiators: effect on human KCNQ1. shares compounds with KCNQ2 enhance. CHO KCNQ1 stable, FluxOR thallium flux fluorescence; beyond 3SD, as % of vehicle-control signal. activation over 3SD threshold, % at 10 µM. 1,200 compounds, 28% hits;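 active = fluorescence ratio rise of at least 3 SD of vehicle wells above their mean, in both replicate wells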
KCNQ2 pot conf – rat KCNQ2 channel potentiator confirmation; potentiation, less the hit threshold, % at 10 µM; 1,200 compounds, 68% hits; CHO-KCNQ2 cells, FluxOR thallium flux fluorescence; shares compounds with KCNQ2 enhance;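 active = fluorescence ratio rising 3 SD or more over the vehicle control mean in both replicates, plus primary screen hit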;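 also: peak minus minimum thallium fluorescence divided by baseline after K/Tl stimulus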
Kir2-1 sel – mouse Kir2.1 off-target activity of KCNQ2 potentiators. AID 2345. activity over 3SD threshold, % at 10 µM. 1,200 compounds, 2% hits. shares compounds with KCNQ2 enhance. HEK293 Kir2.1, FluxOR thallium flux fluorescence;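 active = fluorescence ratio rise of at least 3 SD above the vehicle-control mean, seen in both replicates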
KCNQ2 W236L MoA – KCNQ2 potentiators acting on retigabine-insensitive rat KCNQ2 W236L mutant. 940 compounds, 10% hits. shares compounds with KCNQ2 enhance. CHO KCNQ2-W236L, automated patch clamp current. current increase over 3SD of negative controls (%), stronger effect = higher value, % at 25 µM;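 active = current increase at least 3 SD of the untreated controls above them in both duplicate recordings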
Hits are given with their value; i = inactive; nt = not tested or not shown. A selection: hits, their analogues and other compounds. The true share with any hit is near 1.6%.

SMILES	KCNQ2 enhance	KCNQ2 inh	Kir21 conf inh	HEK293 Tl flux	others
CCN(CC)CC#CCC(C)(c1ccccc1)c1ccccc1	nt	i	i	i
CSCCC(NC(=O)COc1ccccc1)C(=O)NC1CCC(C)CC1 (stereo not given)	nt	i	nt	nt
CCc1ccc(O)c(N=Cc2cccc(C)c2O)c1	7.45	i	i	i	CHO-K1 Tl ctr=i;KCNQ1 sel pot=i;KCNQ2 pot conf=17.4;Kir2-1 sel=i;KCNQ2 W236L MoA=i
COc1cccc(CNS(=O)(=O)c2c(C(=O)N3CCCC3)c(C)n(C)c2C)c1	nt	i	nt	nt
COc1ccccc1NS(=O)(=O)c1cccc(C(=O)NCc2ccco2)c1	i	i	nt	nt
O=S(=O)(Nc1ccc(O)c(NS(=O)(=O)c2ccccc2)c1)c1ccccc1	nt	i	nt	nt
CC(OC(=O)c1ccccc1)C(=O)NCCC1=CCCCC1 (stereo not given)	i	i	nt	nt
Cc1ccccc1NC(=S)NC(=O)c1cc(-c2ccccc2)nc2ccccc12	6.2	i	i	i	CHO-K1 Tl ctr=i;KCNQ1 sel pot=8.8;KCNQ2 pot conf=i;Kir2-1 sel=i
O=C(NCC1CCCCC1)c1ccc(Br)o1	i	i	nt	nt
O=C(Nc1nnc(SCc2ccc(F)cc2)s1)c1ccc2c(c1)C(=O)N(c1ccccc1Cl)C2=O	nt	i	nt	nt
Cc1sc(NC(=O)CCl)c(C(=O)c2ccccc2)c1C	i	i	nt	nt
Cc1cc(C)c(C)c(OCCCCN(C)Cc2ccccc2)c1	nt	i	26%	i
O=C(NC(=S)Nc1ccccc1)c1csnn1	18.1	i	i	487.0%	CHO-K1 Tl ctr=i;KCNQ1 sel pot=i;KCNQ2 pot conf=73.3;Kir2-1 sel=i;KCNQ2 W236L MoA=i
CCN(CC)CCCN(C(=O)c1ccco1)c1nc(-c2ccc(Cl)cc2)cs1	nt	i	51.0%	i
CCNC(=O)c1c(NC(=O)c2cc(-c3cc(C)ccc3O)n[nH]2)sc2c1CCCC2	nt	i	nt	nt
CC(C)(CO)NC(=O)C(Cc1ccccc1)N1C(=O)c2ccccc2C1=O (stereo not given)	i	i	nt	nt
CCOc1ccc(CN(C(=O)c2cc3ccccc3oc2=O)C2CCS(=O)(=O)C2)cc1 (stereo not given)	nt	i	nt	nt
COc1cc(N/N=C/c2ccc(N(C)C)cc2)ncn1	nt	i	nt	nt
CC(CCCN(C)C)C(Cc1ccccc1)c1ccccc1 (stereo not given)	nt	i	48%	i
COc1ccc(CN(C)CC2CCCN(CCc3ccccc3C)C2)cc1O (stereo not given)	i	i	40%	i
CCOC(=O)c1ccc(-n2c(CN(CC)CC)nc3ccc([N+](=O)[O-])cc3c2=O)cc1	i	i	nt	nt
Cn1c(-c2ccc3c(c2)OCO3)cnc1NCc1ccccc1	nt	i	30%	i
Cc1ccc(C(=O)Nc2ccc3c(c2)CCC3)cc1	i	i	nt	nt
CN1CCN(S(=O)(=O)c2ccc(NC(=O)c3ccc(F)cc3Cl)cc2)CC1	i	i	nt	nt
CCN(Cc1ccccc1)C(=O)COC(=O)c1cc(Cl)nc(Cl)c1	nt	i	nt	nt
SMILES	KCNQ2 enhance	KCNQ2 inh	Kir21 conf inh	HEK293 Tl flux	others
O=C(CCS(=O)(=O)c1ccccc1)NC1CCCCC1	i	i	nt	nt
O=C(CN(CC1CCCO1)C(=O)CNS(=O)(=O)c1ccc(F)cc1)NC1CCCCC1 (stereo not given)	nt	i	nt	nt
Cc1cc(C)nc(SC2CCCCC2NS(=O)(=O)c2ccccc2)n1 (stereo not given)	i	i	nt	nt
Cc1ccc(-c2ccc(C(=O)O)[nH]2)cc1	nt	i	nt	nt
Cc1ccccc1OCC(=O)Nc1ccccc1N1CCOCC1	i	-6.5	50%	i
CCC1(CC)Cc2ccccc2-c2nc(-c3ccccc3)oc(=O)c21	nt	i	nt	nt

Assay outcomes deposited in PubChem by Johns Hopkins Ion Channel Center.
